Screening results: PubChem, National Center for Advancing Translational Sciences (NCATS)
Eya2 phos inh = inhibitors of human Eya2 phosphatase activity; O00167; Potency, µM (top dose mostly 76.9 µM), hits mostly inhibitors; hit rate 0.006% among 330,000; recombinant Eya2, OMFP fluorescence dephosphorylation (OMFP is methylfluorescein phosphate)
Target sequence (O00167 whole entry, looked up): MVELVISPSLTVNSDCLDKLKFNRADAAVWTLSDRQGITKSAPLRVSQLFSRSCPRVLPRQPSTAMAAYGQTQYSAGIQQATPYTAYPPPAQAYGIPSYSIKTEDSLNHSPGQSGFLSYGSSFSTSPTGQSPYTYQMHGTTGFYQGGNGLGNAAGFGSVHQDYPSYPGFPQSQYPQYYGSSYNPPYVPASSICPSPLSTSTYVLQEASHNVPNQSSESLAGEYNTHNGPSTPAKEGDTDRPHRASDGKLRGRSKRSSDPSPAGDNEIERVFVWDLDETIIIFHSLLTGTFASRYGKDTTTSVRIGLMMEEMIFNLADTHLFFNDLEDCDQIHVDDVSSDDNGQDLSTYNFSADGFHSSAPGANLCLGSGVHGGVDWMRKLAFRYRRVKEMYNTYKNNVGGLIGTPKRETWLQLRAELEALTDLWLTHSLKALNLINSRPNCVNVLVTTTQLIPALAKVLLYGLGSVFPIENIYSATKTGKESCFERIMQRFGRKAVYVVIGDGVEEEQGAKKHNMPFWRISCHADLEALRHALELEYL
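Eya2 protein (added as 0.2 uM solution) was preincubated with compound for 10 min at ambient temperature in 50 mM HEPES pH 7.5, 50 mM NaCl, 5 uM MgCl2, 0.05% BSA, 1 mM DTT. OMFP (added at 50 uM) then reacted 10 min; fluorescence read at 485/525 nm.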
MmCpn inh = blocks the Methanococcus maripaludis chaperonin Mm-Cpn | hit rate 0.031% among 330,000 | purified Mm-Cpn ATPase, ADP Transcreener TR-FRET | AID 504842 | Potency, µM (titrated, usually from 76.9 µM), most hits filed as inhibitors; also: nearly all actives have a fitted effect of over 80% in size
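ATPase turnover read by TR-FRET ADP competition (Eu cryptate antibody/ADP-d2, 665/590 nm): 10uM ATP final, 25nM Mm-CPN final, 30 min 37degC after 10-min compound preincubation, pH 7.4 Tris/KCl/MgCl2/DTT buffer.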
N370S GC mod = N370S glucocerebrosidase modulation, Gaucher chaperone candidate. AID 2101. N370S GC spleen homogenate, 4MU-glucoside fluorescence. hit rate 0.092% among 330,000. Potency, µM (titrated, usually from 59.4 µM), usual class: inhibitors. P04062
USP2a block = USP2a (human) protease inhibition; USP2 core, Ub-CHOP2 coupled fluorogenic reporter, 485/531; Potency, µM (titrated, usually from 38.3 µM), most hits filed as inhibitors; hit rate 0.01% among 330,000
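Deubiquitinase activity read as fluorescence (485/531 nm) after Ub-CHOP2 cleavage activates the enterokinase reporter on its substrate; USP2 core 10nM, Ub-CHOP2 and substrate 25nM each, 30min compound preincubation then 60min RT; data normalized to NEM, curves fitted.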
Numbers stand for hits; [ ] = dose if it differs, or a comment. This is a sample that favours compounds with a hit; in the whole collection about 0.1% have one here. Calls follow the shape of the dose curve; as a rule, active = well fitted curve in the direction sought with a large enough effect; inconclusive = small, poorly fitted or top-dose-only effect, or another doubt; inactive = no such curve, though single readings can be large; an effect the other way counts as inactive or inconclusive.

What do the screens show for `Cc1cccc(CNc2ccnc(-c3ccccc3C(F)(F)F)n2)c1`?
N370S GC mod: 14µM

Results for COc1cccc(/C=C2\SC(=S)N(C(C)C(=O)NC3C=CS(=O)(=O)C3)C2=O)c1 (configuration not stated) ?
Eya2 phos inh: inactive; MmCpn inh: inactive; N370S GC mod: 15.8µM; USP2a block: inactive

Results for CC(/C=C/c1cccc(Oc2ccc(F)cc2)c1)N(O)C(N)=O (configuration not stated) ?
Eya2 phos inh: inactive; N370S GC mod: inactive

How did COc1ccc(C2=Nn3c(nnc3-c3ccccc3O)SC2)cc1OC do in these assays?
N370S GC mod: inactive

How did C#CCOCCOCCOCCNc1nc(N2CCN(C(=O)CCCCCCCCCCNC(=O)[C@H](CCCCN)n3cc(CCO)nn3)CC2)nc(N2CCN(C(=O)CCCCCCCCCCNC(=O)[C@H](CCCN=C(N)N)n3cc(C[C@@H](C)CC)nn3)CC2)n1 do in these assays?
Eya2 phos inh: inactive; MmCpn inh: inactive; N370S GC mod: 7.9µM; USP2a block: inconclusive

Results for COC(=O)C1CC1[C@H](NC(=O)c1cccnc1)c1ccccc1 (some centres not stated) ?
N370S GC mod: inactive

What do the screens show for `CCOC(=O)N1CCN(C(=O)c2oc3ccc(S(=O)(=O)N4CCOCC4)cc3c2C)CC1`?
Eya2 phos inh: inactive; MmCpn inh: inactive; N370S GC mod: inactive; USP2a block: inactive

How did Cc1ccc(N2C(=O)CC(N3CCN(c4ccccn4)CC3)C2=O)cc1 (configuration not stated) do in these assays?
Eya2 phos inh: inactive; MmCpn inh: inactive; N370S GC mod: inactive; USP2a block: inactive

What do the screens show for `Cc1ccc(C)c(N2CCN(S(=O)(=O)c3ccc4c(c3)NC(=O)CC(=O)N4)CC2)c1`?
Eya2 phos inh: inactive; MmCpn inh: inactive; N370S GC mod: 14.1µM; USP2a block: inactive

What do the screens show for `COc1ccc(N(CC(=O)Nc2cccc(F)c2)S(=O)(=O)c2c(C)[nH]c(=O)[nH]c2=O)cc1`?
Eya2 phos inh: inactive; MmCpn inh: inactive; N370S GC mod: 11µM; USP2a block: inactive

How did COC(c1ccccc1)C(C)C(OC)C(C)C(OC)C(C)C(C)=O (configuration not stated) do in these assays?
N370S GC mod: inactive[12.8 µM]

How did CSCC[C@H](NC(=O)[C@H](CC(C)C)NC(=O)CNC(=O)[C@@H]1CCCN1C(=O)[C@H](Cc1ccccc1)NC(=O)[C@H](Cc1ccccc1)NC(=O)[C@H](CC(=O)O)NC(=O)[C@H](Cc1cnc[nH]1)NC(=O)[C@H](CCSC)NC(=O)[C@@H](N)CC(=O)O)C(N)=O do in these assays?
N370S GC mod: inactive

Results for CC(C)(Cc1ccc(O)cc1)NC(=O)CC(=O)N=Nc1c(O)[nH]c2cc(Br)ccc12 ?
Eya2 phos inh: inactive; MmCpn inh: inactive; N370S GC mod: 11.2µM; USP2a block: inactive

What do the screens show for `c1ccc(-c2ccc(N3CC[C@@]4(CCCNC4)C3)cc2)cc1`?
N370S GC mod: inactive

How did Cc1ccc(C)c(N2CCN(S(=O)(=O)c3ccc4c(c3)CCC(=O)N4)CC2)c1 do in these assays?
Eya2 phos inh: inactive; MmCpn inh: inactive; N370S GC mod: inactive; USP2a block: inactive

What do the screens show for `CSc1nc(SCCO)c2sc3nc(-c4ccco4)c4c(c3c2n1)CC(C)(C)OC4`?
Eya2 phos inh: inactive; MmCpn inh: inactive; N370S GC mod: inactive; USP2a block: 10µM

How did C#CCOCCOCCOCCNc1nc(N2CCN(C(=O)CCCCCCCCCCNC(=O)[C@H](CCCCN)n3cc(C)nn3)CC2)nc(N2CCN(C(=O)CCCCCCCCCCNC(=O)[C@@H]([C@H](C)CC)n3cc(CCCCCN)nn3)CC2)n1 do in these assays?
Eya2 phos inh: inactive; MmCpn inh: inactive; N370S GC mod: 17.8µM; USP2a block: inconclusive

How did CCc1ccc(NC(=O)CN(c2ccc(OC)cc2)S(=O)(=O)c2c(C)[nH]c(=O)[nH]c2=O)cc1 do in these assays?
Eya2 phos inh: inactive; MmCpn inh: inactive; N370S GC mod: 3.2µM; USP2a block: inactive

How did COC(=O)C1=C(C(=O)OC)[C@@H]2N(C)c3ccc(OC)cc3[C@@]23C[C@@H](C(=O)OC)N(S(=O)(=O)c2c(C)noc2C)C3=N1 do in these assays?
N370S GC mod: inactive[12.8 µM]

What do the screens show for `CC(=Nc1ccccc1N)c1c(C)cc(=O)n(O)c1O`?
N370S GC mod: inactive

How did Fc1ccc(CNc2nc(-c3ccccc3)nc3ccccc23)cc1 do in these assays?
Eya2 phos inh: inactive; MmCpn inh: inactive; N370S GC mod: 14.1µM; USP2a block: inactive

What do the screens show for `O=C(COc1ccccc1[N+](=O)[O-])Nc1cc(Cl)ccc1C(=O)O`?
Eya2 phos inh: inactive; MmCpn inh: 44.7µM; N370S GC mod: inactive; USP2a block: inactive

How did CN1Cc2c(N)cccc2[C@H](c2ccccc2)C1 do in these assays?
N370S GC mod: inactive

How did O=C(CSc1nnc(SCc2cccc3ccccc23)s1)c1ccc2c(c1)OCO2 do in these assays?
Eya2 phos inh: inactive; MmCpn inh: 45µM; N370S GC mod: inactive; USP2a block: inactive

What do the screens show for `Oc1ccc(N2CCN(c3nc(-c4cccs4)nc4ccccc34)CC2)cc1`?
Eya2 phos inh: inactive; MmCpn inh: inactive; N370S GC mod: inconclusive; USP2a block: inactive

What do the screens show for `Cc1ccc2nc(-c3ccc(N4C(=O)CC(N5CCN(CCO)CC5)C4=O)cc3)sc2c1` (configuration not stated)?
Eya2 phos inh: inactive; MmCpn inh: inactive; N370S GC mod: 18µM; USP2a block: inactive

How did Cc1cccc(NC(=S)N(CCCN2CCOCC2)Cc2cn(C)c3ccccc23)c1 do in these assays?
Eya2 phos inh: inactive; MmCpn inh: inactive; N370S GC mod: 7.94µM; USP2a block: inactive

Results for COc1ccccc1-c1sc2ccccc2c1-c1ccc(OCCN2CCOCC2)cc1 ?
Eya2 phos inh: inactive; MmCpn inh: 39.8µM; USP2a block: inactive

Results for COc1ccc(N(CC(=O)Nc2ccccc2C)S(=O)(=O)c2c(C)[nH]c(=O)[nH]c2=O)cc1 ?
Eya2 phos inh: inactive; MmCpn inh: inactive; N370S GC mod: inconclusive; USP2a block: inactive

How did Cn1ncc(S(=O)(=O)Cc2ccccc2)c(Br)c1=O do in these assays?
Eya2 phos inh: inactive
